Laboratory results taken from PubChem BioAssay (NCATS).
Results filed as inconclusive are left out. The source made the active and inactive calls. Unless noted, the call rests on the fitted dose curve; in most records, active means well fitted curve in the direction sought with a large enough effect; inconclusive means small, poorly fitted or top-dose-only effect, or another doubt; inactive means no such curve, though single readings can be large; an effect the other way counts as inactive or inconclusive.

Key:
[1] = target: Ubiquitin carboxyl-terminal hydrolase 1 (Homo sapiens) (UniProt O94782); test: Inhibitors of USP1/UAF1: Pilot qHTS (AID 504865);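 further: rhodamine fluorescence freed from ubiquitin-rhodamine substrate followed over time; top concentration of the series differs between compounds; on the % scale 0 is the no-effect control and ±100 the full control effect; nearly all actives have a fitted effect of over 35% in size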
Sequence of Ubiquitin carboxyl-terminal hydrolase 1 (Homo sapiens) (O94782 whole entry, looked up): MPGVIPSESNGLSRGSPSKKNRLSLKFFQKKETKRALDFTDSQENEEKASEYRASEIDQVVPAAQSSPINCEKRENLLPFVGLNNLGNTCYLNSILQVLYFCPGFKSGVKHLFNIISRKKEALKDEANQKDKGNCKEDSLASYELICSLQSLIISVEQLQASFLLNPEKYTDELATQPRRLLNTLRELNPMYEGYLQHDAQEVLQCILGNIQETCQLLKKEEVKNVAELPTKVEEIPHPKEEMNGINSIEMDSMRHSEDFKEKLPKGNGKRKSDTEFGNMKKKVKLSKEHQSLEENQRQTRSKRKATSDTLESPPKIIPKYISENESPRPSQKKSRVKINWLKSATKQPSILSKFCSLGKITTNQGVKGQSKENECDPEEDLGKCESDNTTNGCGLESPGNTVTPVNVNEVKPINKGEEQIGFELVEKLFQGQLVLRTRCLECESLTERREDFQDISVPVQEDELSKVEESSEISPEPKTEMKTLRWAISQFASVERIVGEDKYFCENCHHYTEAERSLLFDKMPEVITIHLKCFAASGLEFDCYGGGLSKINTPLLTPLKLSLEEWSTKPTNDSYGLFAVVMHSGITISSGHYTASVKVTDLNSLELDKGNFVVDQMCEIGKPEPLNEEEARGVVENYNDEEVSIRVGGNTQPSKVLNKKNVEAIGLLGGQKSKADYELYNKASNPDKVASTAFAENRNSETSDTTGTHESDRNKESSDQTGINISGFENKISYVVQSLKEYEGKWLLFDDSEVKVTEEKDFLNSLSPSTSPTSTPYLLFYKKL
In short: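 1nM USP1/UAF1 + cpd, 15 min RT; start w/ Ub-Rho 150nM final; kinetic FL 480/540 nm, 6 reads q60 s. Buffer 50mM HEPES pH 7.8, 0.5mM EDTA, 1mM TCEP, 0.01% Tween-20, 0.1 mg/ml BSA.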

[2] = target: Luciferin 4-monooxygenase (Photinus pyralis) (UniProt P08659); test: Biochemical firefly luciferase enzyme assay for NPC (AID 624030);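 further: purified P. pyralis luciferase at 10 nM with luciferin and ATP substrate; 0% = DMSO and -100% = full luciferase inhibition by PTC124 control; nearly all actives have a fitted effect of over 70% in size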
Sequence of Luciferin 4-monooxygenase (Photinus pyralis) (P08659 whole entry, looked up): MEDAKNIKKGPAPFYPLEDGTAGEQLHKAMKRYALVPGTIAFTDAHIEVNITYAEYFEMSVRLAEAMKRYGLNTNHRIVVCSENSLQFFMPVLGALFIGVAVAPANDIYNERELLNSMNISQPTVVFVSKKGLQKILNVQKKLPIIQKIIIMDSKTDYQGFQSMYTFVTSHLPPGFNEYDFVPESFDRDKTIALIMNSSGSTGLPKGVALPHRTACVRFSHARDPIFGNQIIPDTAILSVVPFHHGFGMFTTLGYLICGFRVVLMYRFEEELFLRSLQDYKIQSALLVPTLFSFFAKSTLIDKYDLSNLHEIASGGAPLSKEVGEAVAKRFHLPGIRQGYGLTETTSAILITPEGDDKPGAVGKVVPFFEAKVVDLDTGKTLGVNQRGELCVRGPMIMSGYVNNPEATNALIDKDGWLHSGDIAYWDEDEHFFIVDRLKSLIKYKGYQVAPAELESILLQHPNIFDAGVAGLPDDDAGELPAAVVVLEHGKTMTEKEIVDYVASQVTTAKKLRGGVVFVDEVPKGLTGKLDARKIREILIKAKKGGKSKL
In short: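 Direct inhibition of firefly luciferase enzyme (10 nM final, 50 mM Tris Acetate) assessed by luminescence within 5 minutes. Percent activity scaled between DMSO and PTC124 positive control, with concentration-effect curves classified by fit quality and response.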

[3] = S16 Schwann cell viability assay (CellTiter-Glo assay) (AID 624031);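 further: native untransfected S16 rat Schwann cells; plate controls were DMSO-treated cells for no effect and cell-free wells for full effect; nearly all actives have a fitted effect of over 70% in size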
In short: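 Counter-screen for cytotoxicity: parental S16 rat Schwann cells lacking the PMP22 reporters, treated 24 h with compound, viability from cellular ATP by CellTiter-Glo luminescence, normalized to DMSO (0%) and no-cell wells.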

[4] = S16 Schwann cell PMP22 intronic element firefly luciferase assay (AID 624032);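 further: plate controls were DMSO for no effect and PTC124 positive control mean for full effect; nearly all actives have a fitted effect of over 30% in size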
In short: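 Luciferase reporter of PMP22 intronic-element expression in stably transfected S16 rat Schwann cells, read by ONE-Glo luminescence after 24 h compound exposure at 37 C. Activity scaled between DMSO (0%) and positive-control PTC124; concentration-effect curves quality-classified.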

[5] = S16 Schwann cell PMP22 intronic element beta-lactamase assay (AID 624044; calls by dose curve;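 further: 0% = DMSO and -100% = potassium clavulanate positive control; nearly all actives have a fitted effect of over 15% in size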)
In short: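 Beta-lactamase reporter under a PMP22 intronic regulatory element in stable S16 rat Schwann cells; 24 h compound exposure. 460 nm blue signal normalized between DMSO (0%) and potassium clavulanate, with 535 nm FRET tracking viability; curves classed by r2 and response.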

[6] = qHTS profiling for inhibitors of Plasmodium falciparum proliferation (AID 504749);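 further: 0% = DMSO vehicle and full inhibition = artemisinin control; nearly all actives have a fitted effect of over 60% in size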; details: P. falciparum in erythrocytes, SYBR Green DNA, 72 h, at 28.7 µM (top of the series)
In short: (§1)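 SYBR Green fluorescence of parasite DNA, read after lysis and overnight dark incubation, measured growth over 72 h in erythrocyte culture at 0.3% parasitemia and 2.5% hematocrit. Data normalised to DMSO and 0.29 uM artemisinin, with plate-drift correction.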

[7] = test system: 3D7; test: as above; details: P. falciparum in erythrocytes, SYBR Green DNA, 72 h; series mostly up to 28.7 µM
In short: as §1

[8] = test system: 7G8; test: as above; details: P. falciparum in erythrocytes, SYBR Green DNA, 72 h; series mostly up to 28.7 µM
In short: as §1

[9] = test system: AA1029; test: as above; details: P. falciparum in erythrocytes, SYBR Green DNA, 72 h; series mostly up to 28.7 µM
In short: as §1

[10] = test system: AS120; test: as above; details: P. falciparum in erythrocytes, SYBR Green DNA, 72 h; series mostly up to 28.7 µM
In short: as §1

[11] = test system: ATS189; test: as above; details: P. falciparum in erythrocytes, SYBR Green DNA, 72 h; series mostly up to 28.7 µM
In short: as §1

[12] = test system: ATS95; test: as above; details: P. falciparum in erythrocytes, SYBR Green DNA, 72 h; series mostly up to 28.7 µM
In short: as §1

[13] = test system: C2A; test: as above; details: P. falciparum in erythrocytes, SYBR Green DNA, 72 h; series mostly up to 28.7 µM
In short: as §1

[14] = test system: CP185; test: as above; details: P. falciparum in erythrocytes, SYBR Green DNA, 72 h; series mostly up to 28.7 µM
In short: as §1

[15] = test system: CP191; test: as above; details: P. falciparum in erythrocytes, SYBR Green DNA, 72 h; series mostly up to 28.7 µM
In short: as §1

[16] = test system: CP192; test: as above; details: P. falciparum in erythrocytes, SYBR Green DNA, 72 h; series mostly up to 28.7 µM
In short: as §1

[17] = test system: CP194; test: as above; details: P. falciparum in erythrocytes, SYBR Green DNA, 72 h; series mostly up to 28.7 µM
In short: as §1

[18] = test system: CP201; test: as above; details: P. falciparum in erythrocytes, SYBR Green DNA, 72 h; series mostly up to 28.7 µM
In short: as §1

[19] = test system: CP203; test: as above; details: P. falciparum in erythrocytes, SYBR Green DNA, 72 h; series mostly up to 28.7 µM
In short: as §1

[20] = test system: CP211; test: as above; details: P. falciparum in erythrocytes, SYBR Green DNA, 72 h; series mostly up to 28.7 µM
In short: as §1

[21] = test system: CP215; test: as above; details: P. falciparum in erythrocytes, SYBR Green DNA, 72 h; series mostly up to 28.7 µM
In short: as §1

C[C@@H](Cc1ccc(O)cc1)NC[C@@H](O)c1cc(O)cc(O)c1
inactive: Potency [1] | outcome [2] | outcome [3] | outcome [4] | outcome [5] | activity, negative = inhibition ([6]; parasite line A) 13.4% | activity, negative = inhibition ([6]; parasite line B) 5.16% | Potency [7] | Potency [8] | Potency [9] | Potency [10] | Potency [11] | Potency [12] | Potency [13] | Potency [14] | Potency [15] | Potency [16] | Potency [17] | Potency [18] | Potency [19] | Potency [20] | Potency [21]
